# In all, about 310,000 compounds went through this assay and about 14,000 (4.5%) showed an effect of 50% or more. Effects have a minus sign here. The list comes from a sample in which strong results are over-represented; it also holds similar structures and randomly drawn compounds.
# Target: human ether-à-go-go-related gene (hERG) potassium channel (human, UniProt Q12809)
# Assay: primary screen, population patch clamp on CHO cells stably expressing hERG; higher = less effect of the substance
# 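Also: peak tail current of the secondary pulse compared with the same well before compound.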
# Sequence of human ether-à-go-go-related gene (hERG) potassium channel (Q12809 whole entry, looked up): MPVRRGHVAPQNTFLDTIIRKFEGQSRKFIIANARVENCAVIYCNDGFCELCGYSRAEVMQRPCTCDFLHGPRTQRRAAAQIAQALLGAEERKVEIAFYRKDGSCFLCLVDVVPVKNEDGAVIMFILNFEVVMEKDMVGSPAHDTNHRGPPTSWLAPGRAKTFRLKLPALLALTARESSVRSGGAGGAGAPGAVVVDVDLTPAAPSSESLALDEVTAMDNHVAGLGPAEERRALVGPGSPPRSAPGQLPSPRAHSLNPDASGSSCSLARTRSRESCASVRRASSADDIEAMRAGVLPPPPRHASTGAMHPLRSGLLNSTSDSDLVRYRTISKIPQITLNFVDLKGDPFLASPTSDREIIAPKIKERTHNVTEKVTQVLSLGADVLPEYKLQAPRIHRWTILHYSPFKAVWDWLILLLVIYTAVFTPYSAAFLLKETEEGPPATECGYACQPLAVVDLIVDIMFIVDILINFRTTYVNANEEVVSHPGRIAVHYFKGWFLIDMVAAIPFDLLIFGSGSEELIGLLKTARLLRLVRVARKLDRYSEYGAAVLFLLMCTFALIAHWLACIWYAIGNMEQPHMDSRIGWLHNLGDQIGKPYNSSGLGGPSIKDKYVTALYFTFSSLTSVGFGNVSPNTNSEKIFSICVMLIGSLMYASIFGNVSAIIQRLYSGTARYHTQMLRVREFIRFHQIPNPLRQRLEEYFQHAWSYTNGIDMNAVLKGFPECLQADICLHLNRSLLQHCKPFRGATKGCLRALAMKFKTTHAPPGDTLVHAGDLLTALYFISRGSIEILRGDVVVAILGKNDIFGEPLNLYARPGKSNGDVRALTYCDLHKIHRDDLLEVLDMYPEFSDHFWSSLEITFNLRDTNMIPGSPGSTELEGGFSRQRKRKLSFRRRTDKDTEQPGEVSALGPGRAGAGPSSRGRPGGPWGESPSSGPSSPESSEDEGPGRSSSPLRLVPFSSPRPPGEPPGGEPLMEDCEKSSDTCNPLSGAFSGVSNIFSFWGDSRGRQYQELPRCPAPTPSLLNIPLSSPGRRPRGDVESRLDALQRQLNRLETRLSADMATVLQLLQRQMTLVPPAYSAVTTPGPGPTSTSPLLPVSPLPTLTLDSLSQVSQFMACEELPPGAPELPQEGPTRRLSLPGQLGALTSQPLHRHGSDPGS
row,SMILES,"hERG current change (%, negative = inhibition) at 10uM [%]"
1,COCCCNc1nc2c(c(=O)[nH]c(=O)n2C)n1CC(O)COc1cccc(C)c1 (stereo not shown),-2.66
2,COCC(O)CSc1c([N+](=O)[O-])nc(C)n1Cc1ccc(OC)c([N+](=O)[O-])c1 (stereo not shown),-2.82
3,CCOC(=O)N1CCN(c2c(N3CCc4ccccc4C3)c(=O)c2=O)CC1,-34.8
4,C=C(Br)Cn1c(CCCC)nc2ccccc21,-21.6
5,O=S(=O)(NCCCc1ccccc1)c1ccc(Br)cc1,-9.3
6,CC(=O)[C@@H]1[C@@H](C)N(Cc2ccccc2)C(=O)N[C@H]1c1cccc(C(F)(F)F)c1,5.55
7,Cl.N=c1n(CCN2CCCCC2)c2ccccc2n1CC(O)c1ccco1 (stereo not shown),-55.2
8,CC1CCN(C(=O)c2ccccc2NS(=O)(=O)c2ccccc2)CC1,8.52
9,CN1CCCN(c2ccc([N+](=O)[O-])cc2)CC1,-66
10,Cc1ccc(Nc2ncc3c(n2)CC(C)CC3=O)c(C)c1 (stereo not shown),0.876
11,Br.O=C(CN1C2=NCCCN2c2ccccc21)c1ccc([N+](=O)[O-])cc1,-75.1
12,O=C(CN1C(=O)NC2(CCCCC2)C1=O)N1CCN(S(=O)(=O)c2ccc(Cl)s2)CC1,4.79
13,CC(=O)Nc1ccc(NC(=O)C2CCCN(C(=O)c3ccc(Cl)cc3)C2)cc1 (stereo not shown),6.47
14,CCCNC(=O)c1nn2c(C(F)(F)F)cc(-c3ccccc3)nc2c1Cl,-4.1
15,O=C(NC1CCCCC1)C(c1ccco1)N(C(=O)c1csnn1)c1cccc(Cl)c1 (stereo not shown),4.93
16,C=CCNC(=O)N1CCc2[nH]c3ccc(F)cc3c2C1,6.56
17,CCOC(=O)N1CCN(CC(O)c2ccc3cc[nH]c3c2)CC1 (stereo not shown),-30.4
18,O=C(Cn1nnc(-c2ccccc2)n1)Nc1cccc(S(=O)(=O)N2CCOCC2)c1,-56.2
19,CCn1c(C(=O)N2CCC(C(=O)N3CCN(c4ccccn4)CC3)CC2)cc2sccc21,-60.5
20,CSc1nncc(/C(C)=N\Nc2ccccc2)n1,9.18
21,COc1ccc(C(=O)NCCNc2ccc([N+](=O)[O-])cc2)cc1,-40.9

row,SMILES,"hERG current change (%, negative = inhibition) at 10uM [%]"
1,CC(C)Nc1nc(NC(C)C)nc(OCCOC(=O)Nc2ccccc2)n1,-24.5
2,CN(CC(O)COc1ccc(S(=O)(=O)N2CCOCC2)cc1)C1CCCCC1 (stereo not shown),-6.74
3,COc1cccc(CNC(=O)CCCn2nc(C)c3c(C)n(-c4ccccc4)nc3c2=O)c1,-10
4,CN1CCN(Cc2nc3cc(NC(=O)COc4ccc([N+](=O)[O-])cc4)ccc3n2C)CC1,9.29
5,CC(Oc1ccccc1F)c1nnc(SCC(=O)NCc2ccc3c(c2)OCO3)o1 (stereo not shown),-32.1
6,CC(CNC(=O)c1ccc(C#N)cc1)NC(=O)c1ccc(C#N)cc1 (stereo not shown),-76.6
7,CCc1c(C)nc2ncnn2c1N1CCC(C(=O)Nc2ccccc2)CC1,-44.4
8,O=C(c1ccc(F)cc1)N1CCCCC(Sc2nnc3ccccn23)C1=O (stereo not shown),-59.9
9,O=c1n(-c2cccc(Cl)c2)c(=O)n2n1CCC2,-6.81
10,CCOC(=O)c1c(NC(=O)CC)sc2c1CCN(Cc1ccccc1)C2.Cl,-14.5
11,O=C(NCCCN1CCN(c2ccccc2F)CC1)Nc1ccccc1[N+](=O)[O-],-72.1
12,CCN(CC)CCN(C(=O)/C=C/c1cccs1)c1nc2ccc(C)cc2s1.Cl,-10.8
13,Cc1cccc(NC(=O)[C@@H](NC(=O)[C@@H]2Cc3ccccc3CN2)C(C)C)c1,-62.4
14,Cc1cccc(N(C(=O)c2csnn2)C(C(=O)NCc2ccccc2)c2ccncc2)c1 (stereo not shown),-18.7
15,CC(=O)c1cccc(NC(=O)CCS(=O)(=O)c2cc3c(cc2C)NC(=O)CO3)c1,1.62
16,COc1ccc(-n2nc(C(=O)c3cccs3)cc(-c3nc4ccccc4[nH]3)c2=N)cc1,-4.53
17,Cc1cc(C(=O)NNC(=O)/C=C/c2ccc(F)cc2)c(C)o1,1.41
18,COc1ccccc1N1CCN(CCN(C(=O)C2CCCCC2)c2ccccn2)CC1.O=C(O)/C=C\C(=O)O,-27.4
19,O=C(Nn1c(COc2ccccc2)nc2ccccc2c1=O)C(Cl)(Cl)Cl,9.26
20,O=c1c2cc([N+](=O)[O-])ccc2nc(CN2CCN(c3ccccn3)CC2)n1-c1ccccc1F,-28.3
21,Cc1ccc(NC(=O)Nc2cccc3ccccc23)cc1,19.5

row,SMILES,"hERG current change (%, negative = inhibition) at 10uM [%]"
1,COc1ccc(C2C(C#N)=C(N)Oc3n[nH]c(C)c32)cc1Cn1cc([N+](=O)[O-])cn1 (stereo not shown),-14
2,COc1ccc(CCNCC(=O)Nc2ccc(OC(F)F)cc2)cc1,-75.8
3,Cc1cc(C)cc(NC(=O)CN2CCc3ccccc3C2)c1,-10.2
4,O=c1c2cc(NC(=S)NC3CCN(Cc4ccccc4)CC3)ccc2nc2n1CCCCC2,-10.4
5,Clc1ccc(/C=N/c2c(-c3ccc(Cl)cc3)nc3n2CCS3)cc1,1.1
6,O=C(O)CC1c2ccccc2CCN1S(=O)(=O)c1ccc(F)cc1 (stereo not shown),8.32
7,CC(C)C(=O)Nc1cccc(NC(=S)NC(=O)c2ccccc2Cl)c1,-9.02
8,Cc1ccc(NC(=O)c2sc(N)nc2-c2ccc([N+](=O)[O-])cc2)cc1C,8.18
9,COc1ccc(NC(=O)C2CCCN(S(=O)(=O)c3ccc4[nH]c(=O)ccc4c3)C2)cc1 (stereo not shown),9.08
10,Cc1oc(-c2cccc(Cl)c2)nc1CN1CCC(C(=O)N2CCN(c3ccccc3F)CC2)CC1,-69.1
11,COc1ccc(/C=C(\NC(=O)c2ccc([N+](=O)[O-])cc2)C(=O)NCCN2CCOCC2)cc1,-70.7
12,Cc1ccc(C(=O)O)cc1NC(=S)NCCc1ccccc1,0.261
13,Fc1ccc(Cn2nnnc2CN2CCN(C3CCCCC3)CC2)cc1,-45.4
14,Cc1noc(C)c1COc1ccc(C(=O)N2CCN(c3ccccc3F)CC2)cc1,-55
15,S=C(NCC(c1ccco1)N1CCCC1)Nc1ccccc1 (stereo not shown),-28.9
16,CCC(=O)N(c1nnc(SCC(=O)NN2C(=O)NC3(CCC(C)CC3)C2=O)s1)C1CC1 (stereo not shown),-5.47
17,C/C(=N\NC(=O)c1ccc([N+](=O)[O-])cc1)c1cccc([N+](=O)[O-])c1,5.82
18,CCOc1cc(CN2CCCC(N3CCN(c4ccc(F)cc4)CC3)C2)ccc1OC (stereo not shown),-62.7
19,CCN(CC)S(=O)(=O)c1ccc(Cl)c(NC(=O)COC(=O)c2ccc(O)cc2)c1,-21.4
20,COc1ccccc1CNC(=O)COc1ccc(C)nc1[N+](=O)[O-],18.3
21,O=C1C2CCCN2C(c2ccccc2F)N1c1cccc(Cl)c1 (stereo not shown),3.69

row,SMILES,"hERG current change (%, negative = inhibition) at 10uM [%]"
1,CC(=O)Nc1ccc(SC[C@H](Cc2ccccc2)N2CC[C@@H](C(C)(C)C)CCC2=O)cc1,5.23
2,O=S(=O)(Cc1ccccc1)Nc1cccc(F)c1,15.2
3,COc1ccccc1CCNC(=O)CN1C(=O)NC2(CCCC2)C1=O,-9.26
4,O=c1c2cc(NC(=S)NCCN3CCCCCC3)ccc2nc2n1CCCCC2,-1.38
5,CCOC(=O)N1CCN(C(=O)c2cn(C)c3ccc(S(=O)(=O)N(C)C4CCCCC4)cc3c2=O)CC1,-29.4
6,Cc1cccc2sc(N(CCCN(C)C)C(=O)COc3ccc(Cl)cc3)nc12.Cl,-60.5
7,COc1ccc(C2c3c(ncn(CCN4CCOCC4)c3=N)Oc3ccc4ccccc4c32)cc1OC (stereo not shown),-16.6
8,COc1ccc(-n2c(CN3CCN(c4ccccc4)CC3)nc3ccc([N+](=O)[O-])cc3c2=O)c(OC)c1,-10.8
9,CCC(C)c1ccc(NC(=S)NC(C)C2CCCO2)cc1 (stereo not shown),-6.84
10,CCC(C)n1c(=S)[nH]c2ccccc2c1=O (stereo not shown),-0.621
11,CN1C[C@H](CO)C=C2c3cccc4[nH]cc(c34)C[C@H]21,4.32
12,COc1ccccc1CNc1nc2ccccc2n1CCN1CCCCC1,-61.5
13,Cc1cccc(CCNC(=O)C2CCCN(c3cnccn3)C2)c1 (stereo not shown),-11.5
14,Cc1c(C)n(CCCN(C)C)c2ncnc(NCc3ccccc3)c12,-13.9
15,CC(=O)c1ccc(Nc2nc(C)cc(C)n2)cc1,4.62
16,Cc1ccc2c(CC(=O)OCc3cc(=O)n4c(n3)sc3ccccc34)coc2c1,5.05
17,CC(C)c1ccc(N=c2c([N+](=O)[O-])nn(-c3ccc4c(c3)OCCO4)n2O)cc1,1.98
18,CCO[C@@H]1OC(C(=O)N2CCN(Cc3ccc4c(c3)OCO4)CC2)=C[C@H](c2cn(C(C)=O)c3ccccc23)[C@H]1CCCO,-39.7
19,O=C(Cc1ccccc1)NCc1ccc2c(c1)OCO2,3.22

# Source: article PMC4336329 (PLoS ONE, 2015)
